# From PubChem BioAssay AID463173 (ICCB-Longwood Screening Facility, Harvard Medical School, 2010)
# In all, about 52,000 compounds went through this assay and about 1,700 (3.3%) were called active. Cut-off read from the data, not from the text of the source: active = survival mostly below about 52% (no sharp cut-off); inactive = mostly above about 56%. This excerpt belongs to a sample that is enriched for actives.
# Tested on: Wild type
# Assay: growth inhibition of S. aureus wild type versus tarO mutant, primary screen, teichoic acid synthesis inhibitors, RN4220, OD600 (AID 463173)
# Settings: S. aureus RN4220 wild type/DeltatarO growth, OD600, 18 h, hits give low values, screened at 18.75 µg/mL (by protocol)
row,SMILES,survival
1,CCCC(=O)Nc1ccc(Cl)c(NC(=O)c2cccnc2Cl)c1,114% (inactive)
2,CC(C)CCNC(=O)C(=O)Nc1c2c(nn1-c1ccccc1)CS(=O)(=O)C2,90% (inactive)
3,Cc1cccc(NC(=O)CSc2nc3ccccc3nc2N2CCCCC2)c1C,70% (inactive)
4,CC(C)(C)C(=O)NC1CCN(S(=O)(=O)c2ccccc2C(=O)O)CC1,105% (inactive)
5,COc1cccc(-c2noc(COc3cccc(C)c3C)n2)c1,85% (inactive)
6,COc1cc(OC)c(OC)cc1CN1CCc2nc(N3CCN(c4ccccc4F)CC3)ncc2C1,64% (inactive)
7,Cc1ccc(C)c(NC(=O)c2nc(S(=O)(=O)Cc3ccc(F)cc3)ncc2Cl)c1,109% (inactive)
8,COc1ccc(C2C(=O)N(C3CCC(C)CC3)CC(=O)N2CCC2=CCCCC2)cc1OC (stereo not drawn),-3% (active)
9,CCC(=O)N1CCc2cc(S(=O)(=O)NCCC(=O)Nc3cc(C)ccc3OC)ccc21,117% (inactive)
10,COC(=O)c1sccc1S(=O)(=O)N(CC(=O)Nc1cccc(C)c1C)c1ccc(C)c(C)c1,69% (inactive)
11,Cc1ccc2nc(Cl)c3cc(C(=O)NCCCN(C)Cc4ccccc4)sc3c2c1,-3% (active)
12,Cc1cc(C)cc(NC(=O)CSc2nccn2-c2ccccc2)c1,135% (inactive)
13,Cc1cccc(NC(=O)Cn2c(=O)oc3cc(S(=O)(=O)NCc4ccccc4)ccc32)c1,92% (inactive)
14,COc1ccc(Cn2ccnc2SCC(=O)NCc2ccco2)cc1,70% (inactive)
15,O=c1c2[nH]c3ccccc3c2nc(SCc2cccc(F)c2)n1-c1ccccc1,53% (inactive)
16,O=C(CN(C(=O)c1csnn1)c1ccccc1)NCc1ccc2c(c1)OCO2,114% (inactive)
17,Cc1ccc2occ(-c3cc(-c4ccc(F)cc4)nc4c3COc3ccc(F)cc3-4)c(=O)c2c1,76% (inactive)
18,CCc1ccc(CNC(=O)C2CCN(C(=O)c3ccc(-n4c(C)cc5ccccc54)s3)CC2)cc1,81% (inactive)
19,COC(=O)c1ccccc1NC(=O)CCc1c(C)nc2c(c(C)nn2-c2ccccc2)c1C,117% (inactive)
20,Cc1ccc(Cl)cc1N1CCN(C(=O)c2cn(C3CCCCC3)c(=O)c3c2c2ccccc2n3C)CC1,76% (inactive)
21,CC(C)(C)C(=O)NCC(c1ccc2c(c1)OCO2)N1CCOCC1 (stereo not drawn),-2% (active)
22,COc1ccc(-n2c(SCC(=O)Nc3ccc4c(c3)OCO4)nc3c([nH]c4ccccc43)c2=O)cc1,81% (inactive)
23,COc1ccccc1OCCSc1ncnc2nc[nH]c12,105% (inactive)
24,CC1=C(C(=O)Nc2ccccc2)C(c2ccc(Br)cc2)n2nc(CCCO)nc2N1 (stereo not drawn),79% (inactive)
25,O=C(COCc1cc(-c2cccs2)on1)N1CCN(c2ccccc2)CC1,68% (inactive)
26,COCCCNC(=O)CN1C(=O)COc2ccc(S(=O)(=O)N3CCCCCC3)cc21,77% (inactive)
27,CCc1ccc(Cn2c(CNS(=O)(=O)c3ccc(Cl)s3)nc3cccnc32)cc1,53% (inactive)
28,COC(=O)c1c(NC(=O)COc2cccc(C(F)(F)F)c2)sc2c1CCCC2,72% (inactive)
